Source: PubChem BioAssay
The source made the active and inactive calls. Unless noted, no rule for the calls is given here.

Key:
[1] = anti-His antibody binders, primary screen, artefact control for SMM control protein annotation, biochemical, small-molecule microarray, 635 nm fluorescence (AID 1128); settings: anti-His Alexa647 antibody binding, higher = more signal;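 also: score merges feature fluorescence with signal-to-noise for each printed compound spot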
[2] = test system: Human papillomavirus type 1a E7 protein (residues 1-88); assay: HPV1a E7 small-molecule binders, primary screen, biochemical, small-molecule microarray, residues 1-88, 635 nm (AID 1129); settings: small-molecule microarray binding, fluorescence 635 nm; higher = more signal
[3] = target: Focal adhesion kinase 1 (Homo sapiens) (UniProt Q05397); assay: small-molecule microarray binders of FAK, primary screen, biochemical, 635/667 nm fluorescence, BSA, DTT (AID 1130); settings: PTK2 binding, 635 nm fluorescence, higher = more signal;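 also: composite of spot emission at 667 nm and signal to noise over triplicate slides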
[4] = test system: Fibrinogen (Alexa647-labelled); assay: fibrinogen binders on compound microarrays, profiling panel, artefact control for SMM control-protein annotation, biochemical, small-molecule microarray, 635/667 nm fluorescence (AID 1131); settings: fibrinogen-A647 binding fluorescence, higher = more signal;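 also: z-score merges 667 nm fluorescence with per-spot signal-to-noise over triplicate slides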
[5] = target: Follistatin (Homo sapiens) (UniProt P19883); assay: follistatin binders on small-molecule microarrays, primary screen, biochemical, small-molecule microarray, 635/667 nm fluorescence (AID 1132); settings: FST binding, 635 nm fluorescence, higher = more signal
[6] = target: Fibroblast growth factor 2 (Homo sapiens) (UniProt P09038); assay: FGF2 binders on small-molecule microarrays, primary screen, biochemical, small-molecule microarray, 635/667 nm fluorescence (AID 1133); settings: small-molecule microarray binding, FGF2, fluorescence 635/667; higher = more signal
[7] = mitochondrial membrane potential change in A549 cells, profiling panel, cell-based, JC-1 fluorescence, basal, 24 h, 100 nL (AID 1138); settings: higher = more signal;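 also: A549 lung adenocarcinoma cells under basal conditions with no added stimulus; test concentration not given here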
Lefty1 = Lefty1 binders on small-molecule microarrays, primary screen, biochemical, small-molecule microarray, 635/667 nm fluorescence (AID 1139); settings: small-molecule microarray binding, fluorescence 635/667; higher = more signal
[8] = test system: wheat germ agglutinin (Triticum aestivum), Alexa647-labelled; assay: wheat germ agglutinin binders on compound microarrays, profiling panel, artefact control for SMM control-protein annotation, biochemical, small-molecule microarray, 635/667 nm fluorescence (AID 1140); settings: WGA-A647 binding, 635 nm fluorescence, higher = more signal;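 also: score merges 667 nm feature emission with signal to noise over triplicate slides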
[9] = target: Luciferin 4-monooxygenase (Photinus pyralis) (UniProt P08659); assay: firefly luciferase enzyme inhibitors, primary screen, biochemical, luminescence, purified enzyme, 2006 set (AID 1141); settings: SteadyGlo luminescence, 30 min, higher = more signal, called active from +8 up or from −8 down;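 also: cell-free assay with purified firefly luciferase at 100 ng per well in PBS; test concentration not given here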
[10] = test system: Wnt5a (protein binding on small-molecule microarray); assay: Wnt5a binders on small-molecule microarray, primary screen, biophysical, 635/667 nm fluorescence (AID 1142); settings: 635 nm fluorescence, higher = more signal;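 also: fluorescence read at 667 nm with signal to noise per printed feature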
[11] = cell viability in Huh7 cells, primary screen, cytotoxicity control for HCV replication inhibitor project, CellTiter-Glo luminescence, basal, 48 h (AID 1143); settings: Huh7 HCV replicon, higher = more signal, called active from +8 up or from −8 down;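 also: Huh7 hepatoma cells carrying a hepatitis C replication reporter with no stimulus; test concentration not given here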
[12] = P. aeruginosa biofilm formation inhibitors, primary screen, PAO1 strain, BacTiter-Glo luminescence, LB-PBS (AID 1144); settings: 12 h, higher = more signal
[13] = CREB reporter modulators without forskolin, primary screen, cell-based, PC12, CRE-LacZ reporter, unstimulated (AID 1145); settings: no forskolin, luminescence, 4.5 h, higher = more signal, called active from +8 up or from −8 down
[14] = CREB reporter modulators under forskolin, primary screen, cell-based, PC12, CRE-LacZ reporter, forskolin-stimulated (AID 1146); settings: luminescence, 4.5 h, higher = more signal, called active from +8 up or from −8 down;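 also: PC12 cells with 6xCRE LacZ reporter stimulated by forskolin 10 µM; beta-galactosidase reporter signal reflecting CREB driven transcription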
[15] = target: Streptavidin (Streptomyces avidinii) (UniProt P22629); assay: streptavidin binders on small-molecule microarray, primary screen, artefact control for SMM compound annotation, biophysical, 635/667 nm fluorescence (AID 1147); settings: streptavidin binding, higher = more signal;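 also: signal reflects streptavidin binding to arrayed compounds as a control protein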
[16] = small-molecule binders of probe aInhba, primary screen, biochemical, small-molecule microarray, 635/667 nm fluorescence (AID 1148); settings: higher = more signal;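 also: score merges 667nm spot fluorescence with signal-to-noise for antibody binding to printed compounds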
Torsin-1A (Homo sapiens) [17] = target: Torsin-1A (Homo sapiens) (UniProt O14656); assay: torsin A binders from cell lysate, primary screen, small-molecule microarray, wild-type, 635/667 nm (AID 1149); settings: COS7 hTOR1A-WT lysate, 635 nm fluorescence, higher = more signal
Torsin-1A (Homo sapiens) [18] = target: Torsin-1A (Homo sapiens) (UniProt O14656); assay: small-molecule binders of mutant TOR1A in lysate, primary screen, cell lysate, small-molecule microarray, COS7 lysate, 635/667 nm fluorescence (AID 1150); settings: COS7 hTOR1A mutant lysate, 635 nm fluorescence, higher = more signal;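 also: score pools 667 nm emission and signal to noise measuring lysate protein binding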
[19] = test system: Sonic hedgehog protein (Shh); assay: small-molecule binders of Shh protein, primary screen, biochemical, small-molecule microarray, 635/667 nm fluorescence (AID 1151); settings: small-molecule microarray binding, 635 nm fluorescence; higher = more signal;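 also: Shh protein binding to compounds spotted on small-molecule microarray slides; score combines spot fluorescence intensity with signal-to-noise across triplicate slides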

Sequence of Focal adhesion kinase 1 (Homo sapiens) (Q05397 whole entry, looked up): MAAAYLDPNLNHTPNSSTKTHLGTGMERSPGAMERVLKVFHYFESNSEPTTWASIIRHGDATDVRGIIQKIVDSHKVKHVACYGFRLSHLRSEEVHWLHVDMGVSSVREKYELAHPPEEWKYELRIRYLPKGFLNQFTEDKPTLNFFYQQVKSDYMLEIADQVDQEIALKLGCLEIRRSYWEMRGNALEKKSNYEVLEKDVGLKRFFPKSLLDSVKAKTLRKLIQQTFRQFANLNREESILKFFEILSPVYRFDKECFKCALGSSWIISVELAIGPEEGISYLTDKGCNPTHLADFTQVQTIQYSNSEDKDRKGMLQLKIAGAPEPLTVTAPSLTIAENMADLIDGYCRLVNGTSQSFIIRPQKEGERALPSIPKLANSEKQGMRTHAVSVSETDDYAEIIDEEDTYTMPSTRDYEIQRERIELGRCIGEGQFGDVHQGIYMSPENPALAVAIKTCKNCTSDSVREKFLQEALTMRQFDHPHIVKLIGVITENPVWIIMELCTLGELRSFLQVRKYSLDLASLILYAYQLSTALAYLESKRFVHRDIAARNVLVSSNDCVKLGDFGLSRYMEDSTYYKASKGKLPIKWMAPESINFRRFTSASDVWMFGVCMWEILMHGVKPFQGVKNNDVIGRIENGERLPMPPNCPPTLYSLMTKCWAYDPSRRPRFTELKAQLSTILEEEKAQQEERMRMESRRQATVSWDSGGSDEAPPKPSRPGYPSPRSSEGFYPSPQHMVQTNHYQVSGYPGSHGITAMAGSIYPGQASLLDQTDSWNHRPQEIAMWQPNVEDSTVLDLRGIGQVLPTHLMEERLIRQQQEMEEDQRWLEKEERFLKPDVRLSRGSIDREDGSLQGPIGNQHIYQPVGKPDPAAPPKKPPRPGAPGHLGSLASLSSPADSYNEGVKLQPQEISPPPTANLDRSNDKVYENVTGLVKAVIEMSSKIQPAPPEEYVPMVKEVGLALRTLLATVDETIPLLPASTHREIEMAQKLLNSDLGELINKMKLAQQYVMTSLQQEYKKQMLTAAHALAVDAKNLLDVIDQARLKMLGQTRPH
Sequence of Fibroblast growth factor 2 (Homo sapiens) (P09038 whole entry, looked up): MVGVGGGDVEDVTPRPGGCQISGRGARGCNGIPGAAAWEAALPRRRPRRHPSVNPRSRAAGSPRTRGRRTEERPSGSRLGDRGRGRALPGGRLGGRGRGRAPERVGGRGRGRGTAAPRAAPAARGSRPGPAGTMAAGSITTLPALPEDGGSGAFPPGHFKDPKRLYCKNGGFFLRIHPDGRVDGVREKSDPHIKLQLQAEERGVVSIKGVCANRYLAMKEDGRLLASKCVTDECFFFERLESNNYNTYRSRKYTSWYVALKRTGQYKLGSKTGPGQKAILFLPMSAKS
Sequence of Torsin-1A (Homo sapiens) (O14656 whole entry, looked up): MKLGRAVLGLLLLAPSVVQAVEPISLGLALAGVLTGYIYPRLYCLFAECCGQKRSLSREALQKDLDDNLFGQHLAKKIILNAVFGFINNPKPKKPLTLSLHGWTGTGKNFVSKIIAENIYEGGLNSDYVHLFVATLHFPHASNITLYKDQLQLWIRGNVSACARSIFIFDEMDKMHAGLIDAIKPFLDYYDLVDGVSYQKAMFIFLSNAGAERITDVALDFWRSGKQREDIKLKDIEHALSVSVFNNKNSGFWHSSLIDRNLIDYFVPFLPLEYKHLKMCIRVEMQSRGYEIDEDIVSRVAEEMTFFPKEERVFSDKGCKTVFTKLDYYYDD
Sequence of Luciferin 4-monooxygenase (Photinus pyralis) (P08659 whole entry, looked up): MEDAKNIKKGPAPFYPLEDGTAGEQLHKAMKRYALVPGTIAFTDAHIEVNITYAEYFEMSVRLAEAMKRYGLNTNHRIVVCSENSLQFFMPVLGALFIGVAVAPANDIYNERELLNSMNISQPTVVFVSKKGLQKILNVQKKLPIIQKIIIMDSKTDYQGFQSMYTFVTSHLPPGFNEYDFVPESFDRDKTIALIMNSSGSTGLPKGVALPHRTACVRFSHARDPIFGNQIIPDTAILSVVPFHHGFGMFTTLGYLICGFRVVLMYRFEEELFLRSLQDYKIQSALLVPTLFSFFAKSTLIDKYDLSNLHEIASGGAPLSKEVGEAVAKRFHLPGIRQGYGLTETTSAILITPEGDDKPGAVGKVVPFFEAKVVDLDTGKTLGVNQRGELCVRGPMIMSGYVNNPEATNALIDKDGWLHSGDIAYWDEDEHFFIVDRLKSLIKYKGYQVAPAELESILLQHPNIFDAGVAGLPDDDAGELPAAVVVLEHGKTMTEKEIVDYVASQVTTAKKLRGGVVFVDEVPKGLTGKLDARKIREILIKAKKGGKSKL
Sequence of Follistatin (Homo sapiens) (P19883 whole entry, looked up): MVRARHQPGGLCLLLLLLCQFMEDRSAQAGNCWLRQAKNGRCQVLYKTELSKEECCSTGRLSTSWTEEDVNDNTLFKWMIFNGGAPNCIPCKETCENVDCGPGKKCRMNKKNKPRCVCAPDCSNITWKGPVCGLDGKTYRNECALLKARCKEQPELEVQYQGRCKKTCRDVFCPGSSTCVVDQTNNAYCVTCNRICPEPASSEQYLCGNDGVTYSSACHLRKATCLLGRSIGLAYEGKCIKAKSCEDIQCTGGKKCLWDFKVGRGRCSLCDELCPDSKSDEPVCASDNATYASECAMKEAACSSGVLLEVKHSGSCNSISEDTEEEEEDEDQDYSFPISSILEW
Sequence of Streptavidin (Streptomyces avidinii) (P22629 whole entry, looked up): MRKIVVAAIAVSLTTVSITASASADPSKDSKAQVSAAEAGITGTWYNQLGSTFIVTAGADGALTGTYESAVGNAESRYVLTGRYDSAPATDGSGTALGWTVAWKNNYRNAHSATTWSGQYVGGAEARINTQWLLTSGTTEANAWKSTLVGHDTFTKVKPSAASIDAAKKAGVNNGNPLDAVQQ

Structure (SMILES): Cc1c(-c2ccc(-c3ccc(Cl)c(Cl)c3)o2)nc(-c2ccccc2)c2c1CO[Si]2(C(C)C)C(C)C
- composite z-score [1]: 0.466
- composite z-score [2]: 0.168
- composite z-score [3]: -0.0127
- composite z-score [4]: 0.407
- composite z-score [5]: -0.161
- composite z-score [6]: -0.255
- z-score [7]: -0.777
- composite z-score (Lefty1): 0.351
- composite z-score [8]: 0.284
- z-score [9]: -0.056 (inactive)
- composite z-score [10]: -0.0882
- z-score [11]: -0.98 (inactive)
- z-score [12]: 0.163 (inactive)
- z-score [13]: -0.882 (inactive)
- z-score [14]: 1.86 (inactive)
- composite z-score [15]: -0.107
- composite z-score [16]: -0.179
- composite z-score (Torsin-1A (Homo sapiens) [17]): -0.455
- composite z-score (Torsin-1A (Homo sapiens) [18]): -0.474
- composite z-score [19]: 0.426

Structure (SMILES): C=C(C(=O)CC[C@@H](OC(C)=O)c1cccc(OCCO)c1)C(C)C
- composite z-score [1]: 0.83
- composite z-score [2]: 0.54
- composite z-score [3]: 0.217
- composite z-score [4]: -0.281
- composite z-score [5]: 0.549
- composite z-score [6]: -0.531
- z-score [7]: -0.106
- composite z-score (Lefty1): 0.889
- composite z-score [8]: 0.449
- z-score [9]: -1.08 (inactive)
- composite z-score [10]: -0.162
- z-score [11]: -0.344 (inactive)
- z-score [12]: 0.0482 (inactive)
- z-score [13]: 2.29 (inactive)
- z-score [14]: 1.23 (inactive)
- composite z-score [15]: -0.377
- composite z-score [16]: 0.0053
- composite z-score (Torsin-1A (Homo sapiens) [17]): 1.93
- composite z-score (Torsin-1A (Homo sapiens) [18]): 0.456
- composite z-score [19]: 2

Structure (SMILES): COCCCNC(=O)[C@@H]1c2ccccc2C(=O)N(Cc2cc(C(F)(F)F)cc(C(F)(F)F)c2)[C@H]1c1ccc(CO)cc1
- composite z-score [1]: 0.358
- composite z-score [2]: 0.6
- composite z-score [3]: 0.358
- composite z-score [4]: -0.788
- composite z-score [5]: 0.144
- composite z-score [6]: 0.188
- z-score [7]: 0.983
- composite z-score (Lefty1): 0.174
- composite z-score [8]: -0.672
- z-score [9]: 0.0036 (inactive)
- composite z-score [10]: 0.128
- z-score [11]: -0.334 (inactive)
- z-score [12]: 0.608 (inactive)
- z-score [13]: 0.288 (inactive)
- z-score [14]: -0.613 (inactive)
- composite z-score [15]: -0.587
- composite z-score [16]: 0.502
- composite z-score (Torsin-1A (Homo sapiens) [17]): 0.47
- composite z-score (Torsin-1A (Homo sapiens) [18]): 0.7
- composite z-score [19]: 0.395

Structure (SMILES): C=CCNC(=O)[C@@H]1[C@H]2C(=O)O[C@H](c3ccccc3)[C@H](c3ccccc3)N2[C@H](c2ccc(O)cc2)[C@@]12C(=O)Nc1ccc(C#CC3(O)CCCCCC3)cc12
- composite z-score [1]: 0.906
- composite z-score [2]: 0.596
- composite z-score [3]: 1.31
- composite z-score [4]: -1.37
- composite z-score [5]: 0.726
- composite z-score [6]: 0.749
- z-score [7]: -0.9
- composite z-score (Lefty1): 0.304
- composite z-score [8]: -0.321
- z-score [9]: 0.27 (inactive)
- composite z-score [10]: 0.179
- z-score [11]: -0.794 (inactive)
- z-score [12]: -0.817 (inactive)
- z-score [13]: -1.69 (inactive)
- z-score [14]: -0.361 (inactive)
- composite z-score [15]: -0.932
- composite z-score [16]: -0.128
- composite z-score (Torsin-1A (Homo sapiens) [17]): 0.16
- composite z-score (Torsin-1A (Homo sapiens) [18]): 0.781
- composite z-score [19]: 1.11

Structure (SMILES): COc1cccc(C[C@H]2C[C@@H](CO[Si](C(C)C)(C(C)C)C(C)C)N3C(=O)[C@@]4(C(C)=O)O[C@@]23[C@@H]2C(=O)N(C)C(=O)[C@@H]24)c1
- composite z-score [1]: -0.265
- composite z-score [2]: 0.681
- composite z-score [3]: 0.0669
- composite z-score [4]: 0.529
- composite z-score [5]: 0.897
- composite z-score [6]: 1.25
- z-score [7]: 0.189
- composite z-score (Lefty1): 1.4
- composite z-score [8]: 0.326
- z-score [9]: 0.768 (inactive)
- composite z-score [10]: 0.0121
- z-score [11]: -2.38 (inactive)
- z-score [12]: 0.333 (inactive)
- z-score [13]: 0.222 (inactive)
- z-score [14]: -0.065 (inactive)
- composite z-score [15]: 0.0285
- composite z-score [16]: 0.2
- composite z-score (Torsin-1A (Homo sapiens) [17]): 0.241
- composite z-score (Torsin-1A (Homo sapiens) [18]): 0.0185
- composite z-score [19]: 1.3

Structure (SMILES): COC(=O)[C@@]1(Cc2ccc(F)cc2)[C@H]2c3cc(C(=O)N4CCCC4)n(CCO)c3C[C@H]2CN1C(=O)c1ccccc1
- composite z-score [1]: 0.896
- composite z-score [2]: 1.05
- composite z-score [3]: 1.51
- composite z-score [4]: -2.15
- composite z-score [5]: -0.212
- composite z-score [6]: -0.862
- z-score [7]: 1.44
- composite z-score (Lefty1): -0.0322
- composite z-score [8]: 0.0962
- z-score [9]: 1.74 (inactive)
- composite z-score [10]: 0.181
- z-score [11]: -0.225 (inactive)
- z-score [12]: 0.452 (inactive)
- z-score [13]: 0.201 (inactive)
- z-score [14]: -0.773 (inactive)
- composite z-score [15]: 0.0865
- composite z-score [16]: -0.0719
- composite z-score (Torsin-1A (Homo sapiens) [17]): -0.113
- composite z-score (Torsin-1A (Homo sapiens) [18]): 0.0413
- composite z-score [19]: -1.69
